The source of these data is the supplement of paper PMC10849652.

What all share (experiment): log2 fold change, soluble protein after heating vs DMSO (PISA); higher = thermal stabilisation; K562 cells, 10 uM, 30 min; active = over 0.2 and 3.5 SD of the protein, either way, in both replicates (recomputed)
Compound in test [1]: C1=CC=C(C=C1)[C@H](COC2=CC3=C(C=C2)NC(=O)N3)NC(=O)C4=CC=CN(C4=O)CC5=CC(=C(C=C5)F)F
A digest of the protocol: (§1)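 Quantification of soluble protein used TMTpro 16plex LC-MS/MS, with channel sums equalised. Samples were the supernatant after 21,000xg for 90 min of pooled aliquots from K562 cells (2×10^6 cells/mL) treated with 10 μM compound for 30 min, heated for 3 min over 48°C-58°C, and extracted in PBS with 0.5% NP-40 at 4°C. Values, from duplicates, describe thermal stability against control samples on a log2 fold-change scale.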

Compound in test [2]: CC1=C(SC2=C1C(=N[C@H](C3=NN=C(N32)C)CC(=O)N)C4=CC=C(C=C4)Cl)C
In a few lines:
as §1

Compound in test [3]: CC1=C2C(=CC=C1)N=C(N(C2=O)C3=CC=CC=C3C)CN4C=NC5=C(N=CN=C54)N
A digest of the protocol: as §1

Compound in test [4]: Cc1sc2c(c1C)C(c1ccc(Cl)cc1)=N[C@@H](CC(=O)OC(C)(C)C)c1nnc(C)n1-2
In a few lines: as §1

Compound in test [5]: c1ccc([C@@H]2C[C@H]2NC2CCNCC2)cc1
A digest of the protocol:
as §1

Of roughly 7,900 targets only a part is listed; those with a hit were picked by preference. About 0.6% of all pairs of compound and target were hits. Values without a mark were called inactive.

Chain of UniProt P53350 (P53350 whole entry, looked up): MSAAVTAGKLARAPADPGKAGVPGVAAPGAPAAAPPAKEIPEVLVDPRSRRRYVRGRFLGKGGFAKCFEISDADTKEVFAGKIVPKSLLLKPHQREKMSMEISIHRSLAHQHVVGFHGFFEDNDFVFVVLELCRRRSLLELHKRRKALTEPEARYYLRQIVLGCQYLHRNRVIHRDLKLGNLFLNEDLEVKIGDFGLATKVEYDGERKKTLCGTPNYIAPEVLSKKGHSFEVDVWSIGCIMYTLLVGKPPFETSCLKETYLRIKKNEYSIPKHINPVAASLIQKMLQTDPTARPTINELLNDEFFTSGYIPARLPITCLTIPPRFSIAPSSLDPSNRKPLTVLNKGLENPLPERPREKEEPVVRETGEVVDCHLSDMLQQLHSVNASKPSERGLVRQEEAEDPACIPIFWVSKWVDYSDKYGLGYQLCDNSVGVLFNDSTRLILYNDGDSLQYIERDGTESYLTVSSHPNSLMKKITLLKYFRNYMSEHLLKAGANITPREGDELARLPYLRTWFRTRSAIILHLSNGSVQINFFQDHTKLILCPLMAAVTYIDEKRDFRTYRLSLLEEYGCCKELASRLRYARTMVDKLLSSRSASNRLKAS
Chain of UniProt Q6EEV4 (Q6EEV4 whole entry, looked up): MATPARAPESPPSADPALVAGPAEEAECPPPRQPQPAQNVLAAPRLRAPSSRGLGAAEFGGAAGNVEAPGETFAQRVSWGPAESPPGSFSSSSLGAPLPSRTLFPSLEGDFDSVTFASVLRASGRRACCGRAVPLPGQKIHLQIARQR
Chain of UniProt P35227 (P35227 whole entry, looked up): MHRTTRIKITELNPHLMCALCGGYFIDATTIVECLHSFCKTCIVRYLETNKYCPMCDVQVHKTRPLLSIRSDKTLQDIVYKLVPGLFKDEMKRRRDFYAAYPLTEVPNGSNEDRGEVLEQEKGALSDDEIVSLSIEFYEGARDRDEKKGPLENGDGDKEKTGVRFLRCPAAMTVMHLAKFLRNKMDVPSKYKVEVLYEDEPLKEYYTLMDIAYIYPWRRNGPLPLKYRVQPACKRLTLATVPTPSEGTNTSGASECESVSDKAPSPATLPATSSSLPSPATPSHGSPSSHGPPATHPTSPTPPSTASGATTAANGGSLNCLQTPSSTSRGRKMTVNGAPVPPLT
Chain of UniProt P09884 (P09884 whole entry, looked up): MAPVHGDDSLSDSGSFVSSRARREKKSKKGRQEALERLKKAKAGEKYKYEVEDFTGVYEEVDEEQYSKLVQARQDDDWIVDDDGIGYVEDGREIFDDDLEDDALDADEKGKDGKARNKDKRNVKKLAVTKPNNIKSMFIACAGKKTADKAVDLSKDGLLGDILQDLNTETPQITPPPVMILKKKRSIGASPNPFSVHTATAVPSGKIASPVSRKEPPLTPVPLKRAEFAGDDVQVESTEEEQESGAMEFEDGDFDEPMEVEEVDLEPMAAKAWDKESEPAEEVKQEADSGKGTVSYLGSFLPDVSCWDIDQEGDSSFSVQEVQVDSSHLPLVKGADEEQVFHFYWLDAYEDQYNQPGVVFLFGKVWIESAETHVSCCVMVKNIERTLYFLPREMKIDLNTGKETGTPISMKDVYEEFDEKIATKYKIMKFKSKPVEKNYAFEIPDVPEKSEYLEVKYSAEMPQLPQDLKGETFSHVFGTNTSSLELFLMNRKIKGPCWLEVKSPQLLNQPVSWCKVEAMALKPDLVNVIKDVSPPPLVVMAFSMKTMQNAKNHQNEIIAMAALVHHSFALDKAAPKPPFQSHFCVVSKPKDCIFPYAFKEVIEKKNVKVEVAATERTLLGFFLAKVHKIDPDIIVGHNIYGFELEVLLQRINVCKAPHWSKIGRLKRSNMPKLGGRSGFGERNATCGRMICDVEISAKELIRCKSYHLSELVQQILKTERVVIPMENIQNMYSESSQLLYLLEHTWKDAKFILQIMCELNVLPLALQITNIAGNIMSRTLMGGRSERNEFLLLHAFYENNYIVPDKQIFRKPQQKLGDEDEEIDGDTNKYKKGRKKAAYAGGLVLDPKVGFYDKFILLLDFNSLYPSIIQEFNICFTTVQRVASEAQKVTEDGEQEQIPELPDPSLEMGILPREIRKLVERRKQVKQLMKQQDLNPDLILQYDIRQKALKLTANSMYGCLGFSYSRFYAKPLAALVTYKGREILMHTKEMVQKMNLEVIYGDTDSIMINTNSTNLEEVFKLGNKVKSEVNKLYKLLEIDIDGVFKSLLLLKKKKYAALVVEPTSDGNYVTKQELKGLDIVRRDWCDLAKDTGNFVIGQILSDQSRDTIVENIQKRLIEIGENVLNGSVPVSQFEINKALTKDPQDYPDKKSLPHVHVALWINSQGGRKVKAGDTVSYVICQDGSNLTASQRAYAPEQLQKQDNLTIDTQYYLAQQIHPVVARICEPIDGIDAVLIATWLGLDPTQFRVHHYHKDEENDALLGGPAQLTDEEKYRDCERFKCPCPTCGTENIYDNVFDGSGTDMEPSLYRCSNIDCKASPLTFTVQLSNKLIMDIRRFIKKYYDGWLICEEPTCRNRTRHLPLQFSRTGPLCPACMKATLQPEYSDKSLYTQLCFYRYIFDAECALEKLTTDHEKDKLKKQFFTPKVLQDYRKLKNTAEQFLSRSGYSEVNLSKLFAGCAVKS
Chain of UniProt O00628 (O00628 whole entry, looked up): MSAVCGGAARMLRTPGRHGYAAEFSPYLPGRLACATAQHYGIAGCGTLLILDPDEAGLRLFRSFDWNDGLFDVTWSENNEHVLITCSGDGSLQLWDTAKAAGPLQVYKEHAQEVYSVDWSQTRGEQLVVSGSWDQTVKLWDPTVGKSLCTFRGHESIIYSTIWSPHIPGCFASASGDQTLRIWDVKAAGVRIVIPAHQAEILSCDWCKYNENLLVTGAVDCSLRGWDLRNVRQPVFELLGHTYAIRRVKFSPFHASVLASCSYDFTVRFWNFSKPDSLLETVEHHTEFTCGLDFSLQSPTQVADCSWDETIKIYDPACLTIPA
Chain of UniProt Q15111 (Q15111 whole entry, looked up): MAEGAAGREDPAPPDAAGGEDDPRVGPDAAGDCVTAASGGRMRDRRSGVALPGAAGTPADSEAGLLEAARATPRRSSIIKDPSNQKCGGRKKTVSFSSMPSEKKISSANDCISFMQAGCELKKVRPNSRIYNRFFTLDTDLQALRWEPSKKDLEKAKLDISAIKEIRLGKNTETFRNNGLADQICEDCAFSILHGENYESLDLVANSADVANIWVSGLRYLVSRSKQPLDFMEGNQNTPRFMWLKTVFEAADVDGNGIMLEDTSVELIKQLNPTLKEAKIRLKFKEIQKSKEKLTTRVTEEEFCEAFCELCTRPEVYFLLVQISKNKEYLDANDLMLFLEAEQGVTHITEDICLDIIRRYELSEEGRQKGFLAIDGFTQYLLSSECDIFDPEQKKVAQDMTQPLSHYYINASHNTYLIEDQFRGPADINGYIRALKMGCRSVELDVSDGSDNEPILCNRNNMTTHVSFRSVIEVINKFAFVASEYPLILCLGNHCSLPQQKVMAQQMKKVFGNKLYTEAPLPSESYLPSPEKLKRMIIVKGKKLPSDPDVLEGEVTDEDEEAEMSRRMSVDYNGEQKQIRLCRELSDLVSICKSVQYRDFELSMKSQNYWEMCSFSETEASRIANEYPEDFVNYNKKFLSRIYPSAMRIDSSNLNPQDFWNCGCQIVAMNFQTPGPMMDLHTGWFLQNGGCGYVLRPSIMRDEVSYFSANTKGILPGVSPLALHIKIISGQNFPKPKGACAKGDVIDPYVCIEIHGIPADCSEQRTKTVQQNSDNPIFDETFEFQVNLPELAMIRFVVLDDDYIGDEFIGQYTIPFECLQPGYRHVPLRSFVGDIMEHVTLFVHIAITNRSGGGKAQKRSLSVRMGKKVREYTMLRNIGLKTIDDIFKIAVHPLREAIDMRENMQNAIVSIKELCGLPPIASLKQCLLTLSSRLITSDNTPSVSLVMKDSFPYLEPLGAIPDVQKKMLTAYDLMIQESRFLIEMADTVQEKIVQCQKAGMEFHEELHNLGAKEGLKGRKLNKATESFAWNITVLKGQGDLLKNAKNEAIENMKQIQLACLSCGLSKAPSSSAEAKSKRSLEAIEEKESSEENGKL
Chain of UniProt P14618 (P14618 whole entry, looked up): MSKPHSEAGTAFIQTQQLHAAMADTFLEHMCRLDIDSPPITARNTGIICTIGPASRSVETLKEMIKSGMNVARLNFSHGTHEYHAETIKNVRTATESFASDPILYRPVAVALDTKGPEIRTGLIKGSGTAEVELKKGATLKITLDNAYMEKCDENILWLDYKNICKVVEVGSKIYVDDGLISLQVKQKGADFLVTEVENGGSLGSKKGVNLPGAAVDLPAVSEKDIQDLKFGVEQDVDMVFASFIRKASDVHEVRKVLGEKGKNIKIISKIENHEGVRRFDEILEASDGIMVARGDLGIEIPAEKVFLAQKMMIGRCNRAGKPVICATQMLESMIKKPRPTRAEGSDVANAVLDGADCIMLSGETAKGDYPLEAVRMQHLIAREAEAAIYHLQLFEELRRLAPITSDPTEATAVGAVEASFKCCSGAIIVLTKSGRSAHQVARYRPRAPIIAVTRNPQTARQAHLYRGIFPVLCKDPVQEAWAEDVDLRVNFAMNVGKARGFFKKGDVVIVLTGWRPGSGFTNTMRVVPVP
Chain of UniProt Q15126 (Q15126 whole entry, looked up): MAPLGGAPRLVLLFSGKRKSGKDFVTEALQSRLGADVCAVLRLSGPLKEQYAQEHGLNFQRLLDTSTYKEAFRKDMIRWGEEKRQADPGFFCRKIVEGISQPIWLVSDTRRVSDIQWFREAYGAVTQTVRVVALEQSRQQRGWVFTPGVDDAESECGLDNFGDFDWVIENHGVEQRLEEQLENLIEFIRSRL
Chain of UniProt Q92871 (Q92871 whole entry, looked up): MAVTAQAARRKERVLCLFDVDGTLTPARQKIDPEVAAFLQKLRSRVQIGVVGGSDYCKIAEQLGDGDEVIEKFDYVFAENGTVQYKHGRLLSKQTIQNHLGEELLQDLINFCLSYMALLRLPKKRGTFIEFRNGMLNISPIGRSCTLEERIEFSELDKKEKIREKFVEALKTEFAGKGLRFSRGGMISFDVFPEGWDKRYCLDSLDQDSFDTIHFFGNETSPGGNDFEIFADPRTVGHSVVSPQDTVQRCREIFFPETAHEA

POLR2M (UniProt Q6EEV4): the log2 fold change in test [1] was 0.092; in test [2] it was 0.105; in test [3], -0.002; in test [4], -0.128; in test [5], -0.107.
Turning to PMM1 (UniProt Q92871), the log2 fold change in test [1] is -0.031; in test [2], -0.001; in test [3], 0.091; in test [4], 0.004; in test [5], -0.006.
Turning to PLCL1 (UniProt Q15111), the log2 fold change in test [1] is 0.12; in test [2], 0.073; in test [3], 0.165; in test [4] it was -0.029; in test [5], 0.052.
For PDE4DIP isoform 4 (UniProt Q5VU43), the log2 fold change is 0.023 in test [1]; 0.043 in test [2]; 0.046 in test [3]; -0.023 in test [4]; -0.011 in test [5].
Regarding PXK (UniProt Q7Z7A4), the log2 fold change is -0.015 in test [1]; 0.04 in test [2]; 0.098 in test [3]; 0.011 in test [4]; -0.045 in test [5].
The matching figures for PKM (UniProt P14618): -0.008, 0.032, 0.004, -0.005 and 0.026.
The corresponding values for PHLDB1 isoform 2 (UniProt Q86UU1) are -0.006, 0.073, 0.081, 0.008 and 0.002.
The matching figures for PCGF2 (UniProt P35227): -0.046, 0.133, -0.015, 0.002 and -0.05.
Consider PSMD3 (UniProt O43242), for which the log2 fold change in test [1] is 0.028; in test [2], -0.055; in test [3] it was -0.006; in test [4], -0.023; in test [5], -0.011.
The corresponding values for PC (UniProt P11498) are -0.012, 0.031, 0.111, 0.025 and -0.021.
The corresponding values for PMVK (UniProt Q15126) are -0.156, 0.004, 0.116, 0.063 and 0.028.
The corresponding values for POLA1 (UniProt P09884) are -0.059, 0.105, 0.101, -0.012 and 0.
Turning to PLK1 (UniProt P53350), the log2 fold change in test [1] is 0.02; in test [2], 0.037; in test [3] it was 0.019; in test [4], -0.012; in test [5] it was 0.007.
The corresponding values for POLR2E (UniProt P19388) are -0.013, 0.094, -0.023, 0.054 and -0.06.
For PEX7 (UniProt O00628), the log2 fold change in test [1] was -0.371 (active); in test [2], 0.035; in test [3], 0.136; in test [4], 0.021; in test [5] it was -0.03.
The corresponding values for PIGT (UniProt Q969N2) are 0.022, 0.142, -0.013, 0.276 (active) and -0.021.
